TRPV1 potentiator: HTS Assay for Compounds that Act as Potentiators of the Vanilloid Receptor 1. TRPV1-expressing cells, Fluo-8 calcium influx, capsaicin EC20 potentiation. potentiation, % at 8.33 µM. 320,000 tested, 0.02% active; in the data active means potentiation above about 80%; inconclusive means between about 30% and that limit; further: 0% is about no effect
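Fluo-8 calcium influx in TRPV1-expressing cells, kinetic read (ex 480/em 520 nm). Compound added and read 3 min for agonist activity, followed by capsaicin at EC20 final and 2 min further read for enhancement.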
RORgamma inh: qHTS for inhibitors of ROR gamma transcriptional activity; Drosophila S2 Gal4-RORgamma UAS-luciferase reporter, 20 h; Potency, µM (series often up to 53.6 µM), for the others: at the top dose activity change, negative = inhibition, actives largely listed as inhibitors; 310,000 tested, 5.4% active; AID 2551, 2010; further: potency means the concentration at half of the fitted maximal effect; on the % scale 0 is the no-effect control and ±100 the full control effect; nearly all actives have a fitted effect of over 60% in size
Target sequence (P51450 whole entry, looked up, the tested form may be a part): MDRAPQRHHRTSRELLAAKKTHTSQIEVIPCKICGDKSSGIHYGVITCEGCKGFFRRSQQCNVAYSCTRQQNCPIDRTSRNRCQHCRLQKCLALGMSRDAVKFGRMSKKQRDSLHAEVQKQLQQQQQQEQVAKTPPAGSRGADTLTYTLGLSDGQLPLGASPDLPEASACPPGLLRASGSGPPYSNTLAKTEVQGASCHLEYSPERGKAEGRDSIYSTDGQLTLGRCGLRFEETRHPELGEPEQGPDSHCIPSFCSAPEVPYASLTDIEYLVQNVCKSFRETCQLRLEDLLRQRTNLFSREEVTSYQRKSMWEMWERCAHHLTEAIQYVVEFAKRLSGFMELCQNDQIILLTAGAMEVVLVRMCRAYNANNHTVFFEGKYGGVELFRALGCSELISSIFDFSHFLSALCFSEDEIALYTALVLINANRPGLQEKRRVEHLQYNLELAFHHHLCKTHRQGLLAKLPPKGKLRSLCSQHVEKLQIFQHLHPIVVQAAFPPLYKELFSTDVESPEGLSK
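Schneider cells (Drosophila), stable Gal4 DBD–ROR gamma + UAS-luc; 1 hr cmpd preincubation; Cu2+ induction 700 uM final; 20 hr ambient; luminescence.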
uPA generation: qHTS for Inhibitors of Cell Surface uPA Generation; cell surface uPA generation assay, qHTS; Potency, µM (titrated, usually from 38.3 µM), inactives show top-dose activity change, negative = inhibition, usual class: inhibitors; 330,000 tested, 0.31% active; active means well fitted inhibition curve with a large enough effect; inconclusive means small, poorly fitted or top-dose-only effect; inactive means no such curve, though single readings can be large or run the other way; tested in mouse RAW 264.7 cells; further: potency means the concentration at half of the fitted maximal effect; on the % scale 0 is the no-effect control and ±100 the full control effect; nearly all actives have a fitted effect of over 55% in size
Gal4-VP16 FLuc: VP16 counterscreen qHTS for inhibitors of ROR gamma transcriptional activity. Drosophila S2 Gal4-VP16 UAS-luciferase, luminescence, 20 h. AID 2546, 2010. Potency, µM (highest dose often 53.6 µM), without a hit: at the top dose activity, negative = inhibition, hits mostly inhibitors. 310,000 tested, 3.5% active;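 further: Gal4-VP16 expression switched on by copper sulfate through the metallothionein promoter; potency means the concentration at half of the fitted maximal effect; on the % scale 0 is the no-effect control and ±100 the full control effect; nearly all actives have a fitted effect of over 50% in size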
TRPV1 agonist: HTS Assay for Compounds that Act as Agonists of the Vanilloid Receptor 1 | Transient receptor potential cation channel subfamily V member 1 (Homo sapiens), Q8NER1 | 320,000 tested, 0.19% active | AID 540275, 2011 | activation, % at 8.33 µM | TRPV1-expressing cells, Fluo-8 calcium influx, agonist mode; in the data active means activation above about 80%; inconclusive means between about 30% and that limit; further: 0% is about no effect
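TRPV1-expressing cells were cultured overnight at 35.5C and loaded with Fluo-8 calcium dye for 40 to 90 min at room temperature. After a 10 s baseline, compound was added and calcium influx was read kinetically for 3 min (ex 480/em 520 nm).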
The depositor's hits bear a star; ! = not confirmed by another sample; [ ] = another dose, or the depositor's remark. Sampled rows, rich in hits. Any-hit rate of the full collection: about 5.8%. Unless noted, the call rests on the fitted dose curve; in most records, active means well fitted curve in the direction sought with a large enough effect; inconclusive means small, poorly fitted or top-dose-only effect, or another doubt; inactive means no such curve, though single readings can be large; an effect the other way counts as inactive or inconclusive.

For C=CCN1CC[C@]23c4c5ccc(O)c4OC2C(=O)CC[C@]3(O)C1C5 (some centres undefined) the results were RORgamma inh 19% and Gal4-VP16 FLuc 1%.
Screening ClC=CCl returned RORgamma inh 5% and Gal4-VP16 FLuc -9%.
`COC(=O)C(O)C(O)(CCC(C)C)C(=O)OC1C(OC)=CC23CCCN2CCc2cc4c(cc2C13)OCO4` (centres undefined) gave RORgamma inh 0.13µM* and Gal4-VP16 FLuc inconclusive.
Screening O=c1c2ccccc2nc(-c2ccco2)n1-c1nccs1 returned TRPV1 potentiator -8, RORgamma inh 3%, uPA generation -2%, Gal4-VP16 FLuc -1% and TRPV1 agonist 2.
CCCCCn1c(=O)c(C(=O)NCc2ccncc2)c(O)c2ccccc21 was read as TRPV1 potentiator 5, RORgamma inh 3.5µM*, uPA generation -6%, Gal4-VP16 FLuc 4.5µM* and TRPV1 agonist -5.
`Cc1ccc(CN2C3CCCC2CC(NC(=S)NCc2ccccc2)C3)cc1` (centres undefined) gave TRPV1 potentiator -18, RORgamma inh 2.8µM*, uPA generation -9%, Gal4-VP16 FLuc 18µM* and TRPV1 agonist 29.
Screening Cc1ccc(NC(=S)NC2CC3CCC(C2)N3Cc2ccco2)cc1C (centres undefined) returned TRPV1 potentiator -2, RORgamma inh 14µM*, uPA generation -2%, Gal4-VP16 FLuc -19% and TRPV1 agonist -4.
`CCN1C[C@@]2(COC)CCC(OC)[C@]34C5C[C@]6(O)[C@@H](OC)C[C@](OC(C)=O)(C([C@H](OC)C23)[C@H]14)C5[C@H]6OC(=O)c1ccc(OC)cc1` (some centres undefined) gave RORgamma inh 0% and Gal4-VP16 FLuc -11%.
Screening Cn1c(NN=O)nc2ccccc21 returned TRPV1 potentiator -10, RORgamma inh 0.035µM*, uPA generation 0%, Gal4-VP16 FLuc inconclusive and TRPV1 agonist 9.
COc1cc(OC)cc(C(=O)NC(=S)N2C[C@H]3C[C@H](C2)c2cccc(=O)n2C3)c1 was read as TRPV1 potentiator 26, RORgamma inh 11µM*, uPA generation 6%, Gal4-VP16 FLuc -7% and TRPV1 agonist -1.
For CC(=O)c1sc(NC(=O)CCS(=O)(=O)c2ccc(C)cc2)nc1C the results were TRPV1 potentiator -2, uPA generation 11µM* and TRPV1 agonist 0.
N#CSCC(=O)N1c2ccccc2CCc2ccccc21 was read as TRPV1 potentiator 1, RORgamma inh 11µM*, uPA generation -10%, Gal4-VP16 FLuc inconclusive and TRPV1 agonist 1.
Screening C=C(C)C1Cc2c(ccc3c(=O)c4c(oc23)COc2cc(OC)c(OC)cc2-4)O1 (centres undefined) returned RORgamma inh 6% and Gal4-VP16 FLuc -2%.
[S]=[Sb][S][Sb]=[S] was read as RORgamma inh 6% and Gal4-VP16 FLuc -7%.
Clc1cccc(C(Cl)(Cl)Cl)n1 was read as RORgamma inh 28% and Gal4-VP16 FLuc -14%.
For O=[N+]([O-])c1ccc(N=Nc2c(Cl)cc(O)cc2Cl)cc1 the results were TRPV1 potentiator -30, RORgamma inh inconclusive, uPA generation inconclusive, Gal4-VP16 FLuc 5µM* and TRPV1 agonist 4.
Screening CN(CC(=O)Nc1ccc(Cl)c(C(F)(F)F)c1)C(=O)c1ccc(OCC2CCCO2)cc1 (centres undefined) returned TRPV1 potentiator 1, uPA generation inconclusive and TRPV1 agonist 4.
For O=C(N/N=C/c1c(O)n(C2CCCCC2)c(=S)[nH]c1=O)c1ccccc1 the results were TRPV1 potentiator 7, RORgamma inh 5.6µM*, uPA generation -2%, Gal4-VP16 FLuc inconclusive and TRPV1 agonist 23.
Cc1cccc(CCNCc2cc3cc(C)cc(C)c3[nH]c2=O)c1 was read as TRPV1 potentiator 11, RORgamma inh -24%, uPA generation 23%, Gal4-VP16 FLuc -14% and TRPV1 agonist -8.
Screening Cn1cc(C(=O)CCl)c2ccccc21 returned TRPV1 potentiator 12, RORgamma inh 11µM*, uPA generation inconclusive, Gal4-VP16 FLuc 7.9µM* and TRPV1 agonist 0.

Assay outcomes from PubChem BioAssay.
